# Experimental data: ChEMBL document CHEMBL4513146, “CO-ADD screening of Karazin Kharkiv National University (Ukraine) compounds”
# Measured potencies and affinities stand elsewhere.
# Tests used:
# Klebsiella pneumoniae = details: Concentration 32 ug.mL-1;; ASSAY_TEST Inhibition of Bacterial Growth; detection method Absorption (OD600); MEDIA CAMHB; plate type 384well; NBS; CORNING #3640; time 18 hr
# Candida albicans = details: Concentration 32 ug.mL-1; ASSAY_TEST Inhibition of Fungal Growth; detection method Absorption (OD530)
# Cryptococcus neoformans = details: Concentration 32 ug.mL-1; ASSAY_TEST Inhibition of Fungal Growth; detection method Resazurin; Absorption (OD600-OD570); plate type 384well; NBS; CORNING #3640
SMILES,Inhibition (Klebsiella pneumoniae) [%],Inhibition (Candida albicans) [%],Inhibition (Cryptococcus neoformans) [%]
O=C(Cn1nc2c3cc(-c4ccc(Cl)cc4)nn3ccn2c1=O)NC1CCCC1,4.67,2.49,-18.35
Cc1ccc2c(c1)N(C(=O)Cn1nc3ccc(S(=O)(=O)C(C)(C)C)nn3c1=O)CCO2,13.78,0.51,-14.77
Cc1ccc(-n2ccn3c(SCC(=O)N4CCN(c5ccc(F)cc5)CC4)nnc3c2=O)cc1C,1.76,0.36,-5.04
Cc1cc(C)cc(N(Cc2ccc(F)cc2)S(=O)(=O)c2cccn3cnnc23)c1,7.95,1.02,-10.98
O=C(CSc1nnc2c(=O)n(-c3ccc(F)cc3)ccn12)N1CCN(c2ccc(F)cc2)CC1,-5.39,-0.55,-6.2
Cc1nnc2ccc(S(=O)(=O)N(Cc3ccccc3)c3ccc(F)cc3)cn12,4.54,1.53,-1.68
CCc1nnc2c(=O)n(CC(=O)Nc3ccc4c(c3)OCCO4)c3ccccc3n12,1.64,13.49,-11.52
CCC(C)NC(=O)Cn1nc2n(CCC(C)C)c(=O)c3sccc3n2c1=O (stereo not given),0.17,-2.39,-17.2
COc1cccc(-n2ccn3c(SCC(=O)Nc4ccc(F)cc4F)nnc3c2=O)c1,3.3,4.17,-12.76
Cc1ccc(-c2ccc3nn(Cc4nc(-c5ccc(Cl)cc5)no4)c(=O)n3n2)cc1C,7.1,1.35,-12.88
Cc1ccc(NC(=O)Cn2nc3c(Sc4ccccc4)nc4ccccc4n3c2=O)cc1C,0.03,0.48,-2.74
CCOc1ccccc1NC(=O)Cn1nc2c(N3CCN(c4ccccc4C)CC3)nccn2c1=O,-9.36,21.63,-5.29
O=C(CSc1nnc2c3cc(-c4ccc(F)cc4)nn3ccn12)Nc1ccccc1C(F)(F)F,-6.96,5.14,-18.14
COc1cc(NC(=O)Cn2nc3ccc(SC(C)(C)C)nn3c2=O)cc(OC)c1OC,14.77,0.63,-18.78
O=C(Cn1nc2ccc(-c3ccccc3)nn2c1=O)Nc1ccc(F)c(Cl)c1,7.19,1.94,-6.93
COC(=O)c1sccc1NC(=O)Cn1nc2c(Oc3ccc(C)cc3)nc3ccccc3n2c1=O,13.09,3.6,-31.95
CCCCc1ccc(NC(=O)Cn2c(=O)c3nnc(CCC)n3c3ccccc32)cc1,6.31,4.08,-20.48
COc1ccc(NC(=O)C(C)Sc2nnc3c(=O)n(-c4ccccc4)ccn23)cc1 (stereo not given),12.19,1.79,-7.55
COc1ccc(Cl)cc1NC(=O)Cn1nc2c3cc(-c4ccc(C)cc4)nn3ccn2c1=O,5.55,14.91,-9.24
O=C(Cn1nc2c(N3CCN(c4ccccc4)CC3)nccn2c1=O)Nc1ccc2c(c1)OCO2,5.9,4.15,-7.4
COc1ccccc1NC(=O)Cn1nc2c(SCc3ccccc3)nccn2c1=O,0.49,5.7,-17.11
COc1ccc(N(Cc2cccc(Cl)c2)S(=O)(=O)c2ccc3nncn3c2)cc1,12.52,3.54,-3.69
COc1ccc(NC(=O)CSc2nnc3c(=O)n(-c4ccccc4)ccn23)cc1,0.2,2.88,-4.81
COc1ccc2[nH]cc(C(=O)CSc3nnc4c(=O)n(-c5ccc(F)cc5)ccn34)c2c1,12.89,3.24,-7.69
CCCN(C)c1nccn2c(=O)n(CC(=O)Nc3ccc(C#N)cc3)nc12,16.62,0.92,-9.74
O=C(Cn1nc2c(=O)n(-c3ccc(Br)cc3)ccn2c1=O)Nc1cc(F)ccc1F,9.16,1.05,-5.83
COc1cccc(Oc2nccn3c(=O)n(CC(=O)Nc4ccc(Br)cc4F)nc23)c1,17.17,0.55,-10.01
CCCn1c(=O)c2sccc2n2c(CCC(=O)NCCC34CC5CC(CC(C5)C3)C4)nnc12,9.89,5.72,-25.69
CCCc1ccc(S(=O)(=O)Nc2ccc3nncn3n2)cc1,8.2,1.65,-5.43
Cc1ccc(CNC(=O)CSc2nnc3c(=O)n(-c4ccccc4)ccn23)cc1,13.24,3.44,-18.23
